According to PubChem BioAssay:
The source made the active and inactive calls. The rule behind the calls is not given here.

Target: Protein kinase 7 (PK7), Plasmodium falciparum 3D7 (PF3D7_0213400) (UniProt Q7YTF7)
Test: inhibition of Plasmodium PK7 catalytic activity – biochemical, TCAMS antimalarial set, Kinase-Glo luminescence (AID 1159587)
Conditions: recombinant PfPK7, Kinase-Glo ATP depletion luminescence

Protein kinase 7 (PK7), Plasmodium falciparum 3D7 (PF3D7_0213400), sequence (Q7YTF7 1-343): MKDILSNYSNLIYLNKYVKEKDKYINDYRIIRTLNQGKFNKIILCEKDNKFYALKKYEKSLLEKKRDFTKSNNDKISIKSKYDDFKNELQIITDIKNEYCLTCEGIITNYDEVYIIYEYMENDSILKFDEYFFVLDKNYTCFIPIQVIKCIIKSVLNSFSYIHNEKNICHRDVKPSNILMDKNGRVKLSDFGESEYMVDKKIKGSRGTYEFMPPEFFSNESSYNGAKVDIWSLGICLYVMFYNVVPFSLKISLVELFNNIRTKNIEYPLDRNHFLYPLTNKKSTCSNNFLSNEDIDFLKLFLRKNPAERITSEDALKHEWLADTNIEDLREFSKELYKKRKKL

outcome, inactive:
Cc1cccc2[nH]c(-c3cccc(-c4ccc(NC(=O)Cc5cnc[nH]5)cc4)c3)nc12
Fc1ccc(-c2nc(NCc3cccc(C(F)(F)F)c3)nn2-c2cccc(C(F)(F)F)c2)cc1C(F)(F)F
Cc1cnc(NC(=O)c2cn(-c3ccccc3)nc2-c2cccs2)s1
CCN(CC)CCNC(=O)c1ccc(NC(=O)c2oc3c(Cl)cccc3c2C)cc1
COc1ccc(C=C2SC(=O)NC2=Nc2ccccc2)c(OC)c1
Cc1cc(N[C@@H](Cc2ccccc2)C(=O)NCCc2ccccc2)nc(NCc2ccccc2C)n1
COc1cc(CNCCCCCCNCc2cc(OC)cc3ccccc23)c2ccccc2c1
COc1cc(NC(=O)c2c(-c3c(Cl)cccc3Cl)noc2C)c(OC)cc1Cl
CN1CCN(CC2(Nc3nccc(NCc4ccc(Cl)cc4Cl)n3)CCCCC2)CC1
CN(C)CCCNCCS(=O)(=O)c1cccc(Nc2ccc(-c3cccc(N(C)C)c3)cn2)c1
COc1cc(SC)c(Br)cc1-c1nc2ccncc2[nH]1
Cc1cc(N2CCN(C3CCCCC3)CC2)nc2cccc(O)c12
CCCCCCn1c(Sc2ccc(C#N)c([N+](=O)[O-])c2)nnc1-c1ccc(OC)cc1
Cc1cc(N[C@@H](Cc2ccccc2)C(=O)NCc2cccs2)nc(NCCOc2ccccc2)n1
C(=N\Nc1nccc2sc(-c3cccnc3)cc12)/c1ccncc1
CCOC(=O)C(CO)NC(=O)c1ccc([N+](=O)[O-])o1 (stereo not given)
COc1ccc2nccc([C@@H](O)CN3CCC(NC(=O)c4cc5ccccc5[nH]4)CC3)c2c1
COc1ccc(-c2cccc(NC(=O)c3ccc(C#N)cc3)c2)cc1CN1CCCN(C)CC1
Cc1nccc2c(NC(=O)N[C@@H]3CCN(c4ncc(C(F)(F)F)cc4Br)C3)cccc12
CN(C)CCOC(=O)C1(O)CCC2CC1C2(C)C (stereo not given)
c1cncc(CCNCc2ccc(-c3cccc(-c4nc5ccccc5[nH]4)c3)cc2)c1
O=C(Cn1c(=O)cnc2ccccc21)Nc1cccc(C(=O)Nc2cccc(C(F)(F)F)c2)c1
COc1cc(Nc2nccc(N3CCC(NC(=O)c4cc5ccccc5s4)C3)n2)cc(OC)c1OC (stereo not given)
COc1ccc2ncc(C#N)c(CCN3CCC(NCc4ccc5c(c4)OCCO5)CC3)c2c1
COc1ccc(-c2cncc3ccc(C(=O)NCc4ccncc4)nc23)cc1
CC(C)(C)c1ccc(-c2ccccc2CNC(=O)c2cccc(O)c2)cc1
COc1ccc2nccc([C@@H](O)CN3CCC(NCc4cc5cc([N+](=O)[O-])ccc5[nH]4)CC3)c2c1
COc1ccc(C=NNc2cc(C)nc3ccccc23)cc1OC
Cc1cc(C(=O)NCc2ccc(-c3c(C)noc3C)cc2)n(-c2ccc(Cl)cc2)n1
O=C(Nc1cccc(CN2CCCN(Cc3ccc(O)cc3)CC2)c1)c1ccc(-c2ccccc2)cc1
CC(Cc1ccc(OCCN2CCN(c3cccc(C(F)(F)F)c3)CC2)cc1)NCC(O)c1cccc(C(F)(F)F)c1 (stereo not given)
COC(=O)C(=C(C)C)N1C(=O)[C@@H](NC(=O)OCc2ccccc2)[C@H]1SS[C@@H]1[C@H](NC(=O)OCc2ccccc2)C(=O)N1C(C(=O)OC)=C(C)C
CNCCNCc1ccc(-c2ccc(-c3nc4ccc(F)cc4[nH]3)cc2)cc1
COCc1nc(N)nc(N)c1-c1ccc(Cl)c(Cl)c1
O=C(/C=C/c1ccc(Cl)c(Cl)c1)NC1CCC(CN2CCC(c3cc4ccccc4[nH]3)CC2)CC1 (stereo not given)
CC(C)C1=CC(=NOS(=O)(=O)c2ccccc2)C=C(C(C)C)C1=O
c1ccc(-c2ccc(-c3csc(Nc4ccncc4)n3)cc2)cc1
O=C(Cc1ccc([N+](=O)[O-])cc1)N1CCc2cc3nccc(N4CCN5CCC[C@H]5C4)c3cc21
CC[C@H]1CN(CCCC(=O)c2ccccc2)CC[C@H]1CCCc1ccnc2ccc(OC(=O)c3ccccc3)cc12
Cn1cncc1-c1ccc2ncnc(Nc3ccc(OCc4ccccc4)cc3)c2c1
